Data on eight compounds can be found in PubChem BioAssay (NCATS).

Test [1] is described as follows: Cell Proliferation Assay Versus the ED40515 IL2 Dependent ATL cell lines (AID 1053195; calls by dose curve). The note with it: ED40515 IL2-dependent ATL cells. The gist of the method:
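CellTiter-Glo luminescence (15 min, RT) measured viability after 48 hours at 37C; cells were ED40515 +IL2, 1000/well, in phenol red-free RPMI with 5% FBS. Controls: DMSO and 9.2 uM bortezomib.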

Test [2] in a line: High-throughput drug toxicity screening in the BPDCN cell line Gen2.2 (AID 1224824; call rule not given here;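 further: cells exposed to compounds for 48 h before reading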). The note with it: Gen2.2 BPDCN cells; at 45.8 µM (top of the series) unless noted. The gist of the method: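 Gen2.2, 500 cells/well, phenol red-free RPMI/10% FBS/Pen-Strep; 48 h cpd, 37 °C/5% CO2; CTG lum, 15 min RT. Norm: DMSO = 100%, bortezomib 9.2 uM final = 0%.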
Test [3] is described as follows: High-throughput drug toxicity screening in the BPDCN cell line Cal-1 (AID 1224825; call rule not given here). The note with it: Cal-1 BPDCN cell viability, qHTS; at 45.8 µM (top of the series) unless noted. Put shortly: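 Percent activity derived from CellTiter-Glo luminescence, scaling DMSO to 100% and 9.2 uM final bortezomib to 0%. BPDCN Cal-1 cells (500/well, RPMI plus 10% FBS) incubated with compounds 48 hours at 37C before reading.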

Test [4] in a line: qHTS assay for measurement of the activity of small molecule inhibitors on Zika virus induced Caspase-3 activity in human iPSC derived neural progenitor cells (hNPCs) (AID 1224857). Further: % of control where 0% means no effect; nearly all actives have a fitted effect of over 65% in size. The note with it: hNPCs ZIKV-induced caspase-3/7, Caspase-Glo luminescence, 6 h; series mostly up to 45.7 µM. Put shortly:
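Pretreat hNPCs with compound 1 h; infect ZIKV 2 FFU/cell; 6 h 37 C, 5% CO2; Caspase-Glo 3/7, 30 min RT; luminescence; normalize to no-virus and virus-only wells.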

A short description of test [5]: qHTS assay for measurement of the activity of small molecule inhibitors on Zika virus induced Caspase-3 activity in human astrocytoma cells (AID 1224859).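 Further: plate controls were ZIKV-infected untreated cells for no effect and uninfected cells for full effect.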 The note with it: SNB-19 ZIKV-induced caspase-3/7, luminescence, 6 h; series mostly up to 45.7 µM. Put shortly:
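Human SNB-19 astrocytoma cells in RPMI 1640 with 10% FBS receive compound one hour ahead of Zika virus at 2 FFU/cell. After 6 h infection, caspase-3/7 activity is detected by Caspase-Glo luminescence.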

The nature of test [6]: qHTS Screen of the MIPE 4.0 Collection Against Ewings Sarcoma (RDES) (AID 1259252). Further: nearly all actives have a fitted effect of over 35% in size. Further: potency means the concentration at half of the fitted maximal effect. The note with it: RD-ES Ewing sarcoma viability, CellTiter-Glo, 48 h; series mostly up to 45.8 µM. The gist of the method: (§1)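 Cells plated in serum-containing RPMI (5% FBS) and treated with compound dilutions for 48 h. Readout luminescent viability; normalization relied on vehicle (no inhibition) and media-only columns (full inhibition).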

The nature of test [7]: qHTS Screen of the MIPE 4.0 Collection Against Ewings Sarcoma (TC71) (AID 1259253). Further: nearly all actives have a fitted effect of over 40% in size. Further: potency means the concentration at half of the fitted maximal effect. The note with it: TC71 Ewing sarcoma viability, CellTiter-Glo, 48 h; series mostly up to 45.8 µM. Put shortly: as §1
Test [8] in a line: qHTS Screen of the MIPE 4.0 Collection Against Ewings Sarcoma (EW8) (AID 1259255). Further: nearly all actives have a fitted effect of over 35% in size. Further: potency means the concentration at half of the fitted maximal effect.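 On viability: 100% = DMSO-treated cells and 0% = medium-only wells without cells.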 The note with it: EW8 Ewing sarcoma viability, CellTiter-Glo, 48 h; series mostly up to 45.8 µM. The gist of the method: as §1
A short description of test [9]: Identifying Small Molecule Inhibitors of Pancreatic Cancer Stem Cells (SN12C, Adherent) (AID 1259358).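 Further: cell survival measured after 48 h of compound exposure.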 As to conditions: viability/growth inhibition; series mostly up to 46.1 µM. Put shortly:
(§2)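 Pre-formed 14-day tumor spheroids or adherent cells dosed and incubated 48 h, 37C, 5% CO2. Viability assessed by CellTiter-Glo.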

Test [10] in a line: Identifying Small Molecule Inhibitors of Pancreatic Cancer Stem Cells (SN12C, Spheroid) (AID 1259360). Further: potency means the concentration at half of the fitted maximal effect.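 On viability (% of control): 100% = DMSO-treated cells and 0% = wells without cells.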 The note with it: Potency: SN12C spheroid viability; series mostly up to 46.1 µM. Put shortly:
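Spheroids grown 14 days in stem cell media on hydrogel-coated nonadherent plates; 2D lines seeded directly. Compounds added after 4 h attachment, 48 h at 37C, 5% CO2; CellTiter-Glo luminescence normalized to DMSO (no inhibition) and no-cell wells (full inhibition).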

A short description of test [11]: Identifying Small Molecule Inhibitors of Pancreatic Cancer Stem Cells (A278, Adherent) (AID 1259361). Further: nearly all actives have a fitted effect of over 35% in size.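 On viability (% of control): 100% = DMSO-treated cells and 0% = cell-free media-only wells.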 As to conditions: series mostly up to 46.1 µM. The gist of the method:
as §2

Test [12] in a line: qHTS Screen of the MIPE 4.0 Collection Against Ewings Sarcoma (TC32) (AID 1259256). Further: nearly all actives have a fitted effect of over 45% in size. Further: potency means the concentration at half of the fitted maximal effect. As to conditions: TC32 Ewing sarcoma viability, CellTiter-Glo, 48 h; series mostly up to 45.8 µM. Put shortly: as §1
A short description of test [13]: Identifying Small Molecule Inhibitors of Pancreatic Cancer Stem Cells (Panc1, Adherent) (AID 1259362). Further: potency means the concentration at half of the fitted maximal effect.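 On viability, % of control: compound exposure lasted 48 h before the viability read; plate controls were DMSO-treated cells for no effect and cell-free media wells for full effect.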 As to conditions: Potency: viability; series mostly up to 46.1 µM. Put shortly:
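Cytotoxicity read by CellTiter-Glo luminescence after 48 h compound exposure at 37C; percent activity scaled between DMSO-treated cells and cell-free wells. Spheroid formats used cells pre-formed 14 days in stem cell media on hydrogel.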

Test [14] is described as follows: P-glycoprotein substrates identified in KB-3-1 adenocarcinoma cell line, qHTS therapeutic library screen (AID 1346986). Further: nearly all actives have a fitted effect of over 60% in size. On activity change, negative = cytotoxicity: on the % scale 0 is the no-effect control and ±100 the full control effect. The note with it: KB-3-1 parental cells viability, CellTiter-Glo, 72 h; series mostly up to 44.5 µM. Put shortly: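 Viability read by CellTiter-Glo after 72 h compound exposure in dose-response of KB-3-1 and KB-8-5-11 (P-gp-high) cells. Hits needed AC50 < 10 uM, >50% maximum response and curve class -1.1 to -2.4. Cherry-picks retested ± tariquidar, including pcDNA/MDR-19 HEK-293 pair.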

Test [15] can be described thus: P-glycoprotein substrates identified in KB-8-5-11 adenocarcinoma cell line, qHTS therapeutic library screen (AID 1346987). Further: nearly all actives have a fitted effect of over 65% in size. Further: potency means the concentration at half of the fitted maximal effect. On activity change, negative = cytotoxicity: on the % scale 0 is the no-effect control and ±100 the full control effect. The note with it: KB-8-5-11 (P-gp overexpressing) viability, CellTiter-Glo, 72 h; series mostly up to 44.5 µM. The gist of the method: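 Compounds are pinned in dose-response onto KB-8-5-11 cells (500 cells/well, colchicine-free medium) and left 72 h at 37 degree C. CellTiter-Glo luminescence then yields AC50 values.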

The nature of test [16]: qHTS assay to identify small molecule inhibitors of chordoma cells - UCH-1 (AID 1259355). Further: on the % scale 0 is the no-effect control and ±100 the full control effect; nearly all actives have a fitted effect of over 55% in size. As to conditions: UCH-1 chordoma viability, CellTiter-Glo, 48 h, combination, with auranofin plus four topoisomerase inhibitors; series mostly up to 46.1 µM. Put shortly:
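800 cells/well, overnight attach; compounds pinned at 15 concs, then auranofin/camptothecin/doxorubicin/rubitecan/topotecan combo added; 48hr 37 C, 5% CO2; CellTiter-Glo, 30min RT, luminescence.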

Test [17] can be described thus: qHTS assay to identify small molecule inhibitors of chordoma cells - UCH-2 (AID 1259356). Further: on the % scale 0 is the no-effect control and ±100 the full control effect. The note with it: UCH-2 chordoma viability, CellTiter-Glo ATP luminescence, 48 h; series mostly up to 46.1 µM.
Test [18] can be described thus: Natriuretic polypeptide receptor (hNpr1) antagonism - Pilot counterscreen GloSensor control cell line (AID 1347045; calls by dose curve; further: on the % scale 0 is the no-effect control and ±100 the full control effect). The note with it: HEK293 cGMP GloSensor cells, SNP-stimulated luminescence, 20 min; series mostly up to 38.3 µM. Put shortly:
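Control counterscreen: luciferase cGMP-biosensor HEK293 cells (no Npr1) received compound for 30 min at room temperature after GloSensor substrate loading. Luminescence was measured before and 20 min after soluble guanylyl cyclase activation by 50 uM nitroprusside.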

Inconclusive results are not listed. Activity calls are given as the source filed them. Unless noted, the call rests on the fitted dose curve; in most records, active means well fitted curve in the direction sought with a large enough effect; inconclusive means small, poorly fitted or top-dose-only effect, or another doubt; inactive means no such curve, though single readings can be large; an effect the other way counts as inactive or inconclusive.

As for `Cc1cc(-c2ccc(CC(=O)Nc3ccc(-c4cccnc4)cc3)cc2)ccn1`, the Potency was 4.18 µM (active) in test [1], 20.9 µM (active) in test [6], 16.6 µM (active) in test [7] and 18.7 µM (active) in test [8]. The cell viability, % of control (lower = more cytotoxic) in test [2] worked out at 255%. Further, the viability (% of control) in test [3] stood at 20.4%. Moreover, the Potency result in [4], in test [5], in test [9] and in test [10] was “inactive” each time. In addition, the IC50 (viability decrease) in test [11] was 18.7 µM (active).

Regarding `CC[C@H](Nc1ncnc2nc[nH]c12)c1nc2cccc(F)c2c(=O)n1-c1ccccc1`, the Potency was 5.9 µM (active) in test [1]; 2.35 µM (active) in test [6]; 2.96 µM (active) in [7]; 2.64 µM (active) in test [8]; 2.96 µM (active) in test [12]. In addition, the viability (% of control) in test [3] came to 18.8%. Besides, the Potency entry in test [4], in test [5] and in test [13] was “inactive” in each case. In addition, in test [11], the IC50 (viability decrease) was 20.9 µM (active). Moreover, the outcome in [14] was “inactive [at 9.29 µM]”. Besides, the activity change, negative = cytotoxicity in [15] was 3.11% [at 9.29 µM] (inactive).

On to `CC(=O)NC(C)c1ccc(Oc2ccc(OC(C)C)cc2)cc1` (stereo not given), for which the Potency is 13.2 µM (active) in test [1], 8.33 µM (active) in test [7], 6.62 µM (active) in test [8] and 4.69 µM (active) in [13]. Besides, in [2], the cell viability, % of control (lower = more cytotoxic) was found to be 281%. In addition, the viability (% of control) in test [3] was found to be 98.5%. Besides, the Potency entry in [4], in test [5], in test [6], in test [12], in test [9] and in test [10] was “inactive” each time. In addition, in test [15], the Potency result is “inactive”.

For the compound `CCc1cncnc1N1CCN(Cc2nc3ccc(C(F)(F)F)cc3[nH]2)CC1`, the Potency is 1.18 µM (active) in test [1], 20.9 µM (active) in test [6], 16.6 µM (active) in test [12] and 14.8 µM (active) in [10]. Moreover, the cell viability, % of control (lower = more cytotoxic) in test [2] turned out to be 130%. For the same compound, the viability (% of control) in test [3] turned out to be 91.1%. Besides, in [4], the Potency result was “inactive”.

Consider `Clc1cccc(Cl)c1NC1=NCCN1`, for which the cell viability, % of control (lower = more cytotoxic) in [2] turned out to be 144%. In [3], the viability (% of control) amounted to 113%. Further, the Potency entry in test [4], in test [5], in [6], in test [7], in test [8] and in [12] was “inactive” in each case. Besides, the Potency entry in [16], in [14] and in test [15] was “inactive” throughout. The compound was called inactive in [17] and in [18].

Regarding `Fc1ccc(Cl)cc1-c1nc(Nc2ccncc2)c2nccnc2n1`, the Potency in test [1] is 13.2 µM (active); in test [12], 1.32 µM (active). Further, the viability (% of control) in [3] worked out at 85.1%. The Potency result in test [4], in test [5], in test [6], in test [9], in [10] and in test [13] was “inactive” in each case. The Potency result in [14] and in [15] was “inactive” each time. The IC50 (viability decrease) entry in [11] is “inactive”.

With `O=C(C1CC1)N1CC[C@@H](Cn2c(-c3ccc(-c4ccc5occc5c4)cc3)nc3cnccc32)C1`, the Potency in test [1] is 16.6 µM (active); in test [8], 13.2 µM (active). In addition, the cell viability, % of control (lower = more cytotoxic) in [2] is 133%. In [3], the viability (% of control) turned out to be 95.4%. In addition, the Potency entry in [4], in test [5], in test [6], in [12], in [9] and in test [15] was “inactive” each time.

Take `Cc1cc2c(C(C)C)c(O)c(O)c(C=O)c2c(O)c1-c1c(C)cc2c(C(C)C)c(O)c(O)c(C=O)c2c1O`: the cell viability, % of control (lower = more cytotoxic) in test [2] was 14.5%. In addition, the viability (% of control) in test [3] was 6.4%. For the same compound, the Potency entry in [4], in [5] and in test [16] was “inactive” throughout. Also, the Potency is 10.5 µM (active) in [6]; 13.2 µM (active) in test [7]; 11.8 µM (active) in [8]; 18.7 µM (active) in test [12]; 11.8 µM (active) in test [15]. Also, the compound was called inactive in [17]. In addition, the IC50 (viability decrease) in test [11] is 26.4 µM (active).
